Test results: PubChem BioAssay AID1233 (SRMLSC, 2008)
Results with a measured potency or affinity are listed apart. Active and inactive are the calls of the source.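 How the source made its calls: active means a dose-response curve fit returns a half-maximal inhibitory concentration, extrapolated values included; inactive means the fit returns no such concentration.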 Residues, ends and D or L forms follow the SMILES beside them.

Target: HMG-CoA reductase [Enterococcus faecalis] (UniProt Q9FD70)
Test: class II HMG-CoA reductase inhibition potency – biochemical, Enterococcus faecalis, confirmation (AID 1233);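 further: 0% = full reaction carrier wells and 100% = background wells lacking mevalonate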
Details: purified E. faecalis HMGR, NADPH absorbance 340 nm kinetics; series mostly up to 100 µM; inhibition: at the top concentration

| SMILES | inhibition |
| --- | --- |
| Cc1c(P(=S)(c2ccccc2)c2ccccc2)[n+]2ccccc2n1C | -0.09% (inactive) |
| COc1ccc(C[C@@H]2c3cc(O)c(OC)cc3CCN2C)cc1O | -10.2% (inactive) |
| CCN(CCNc1ccc([N+](=O)[O-])c2cccnc12)S(=O)(=O)c1ccccc1 | -0.43% (inactive) |
| CC1(C)C(C(=O)NCc2ccco2)C1(C)C | -1.02% (inactive) |
| COc1ccc(C(=O)C2CCCN(Cc3cnc(C)s3)C2)c(OC)c1 (stereo unspecified) | -9.69% (inactive) |
| CC(C)Oc1cccc(NC(=O)c2cccn(Cc3ccc4c(c3)OC(F)(F)O4)c2=O)c1 | 0.02% (inactive) |
| COc1ccc(CCn2c(O)c(C=NCCCn3ccnc3)c(=O)[nH]c2=O)cc1OC | -9.15% (inactive) |
| COc1ccc(NC(=O)c2c(C)nn(Cc3ccccc3Cl)c2Cl)cc1Cl | 0.95% (inactive) |
| O=C(O)[C@@H]1C[C@H]1[C@@H](NP(=O)(c1ccccc1)c1ccccc1)c1ccccc1 | -6.79% (inactive) |
| CCCCC(CC)CNCC(O)c1ccccc1 (stereo unspecified) | -0.48% (inactive) |
| CCCn1cc(C(=O)O)cn1 | -0.87% (inactive) |
| CCc1ccc(NC(=O)C(C)OC(=O)c2c(C)nn(Cc3ccccc3)c2Cl)cc1 (stereo unspecified) | -2.14% (inactive) |
| CCN1CCN(C(=O)Cc2ccccc2OC)CC1 | -4.39% (inactive) |
| OC(Cn1c2ccccc2c2ccccc21)C[n+]1cccc2ccccc21 (stereo unspecified) | -0.21% (inactive) |
| CC(C)C[C@H](NC(=O)[C@@H]1CCCN1C(=O)[C@@H](N)Cc1ccc(O)cc1)C(=O)NCC(N)=O (H-YPLG-NH2) | -4.74% (inactive) |
| O=[N+]([O-])/C(Cl)=C1\NCCN1Cc1ccc(Cl)nc1 | -0.72% (inactive) |
